This passage reports growth inhibition and condensed nuclei results from PubChem BioAssay AID770 (SRMLSC, 2007).

This experiment in a line: HT29 colon tumor cell growth inhibition, primary screen, imaging, high content imaging, 24 h, CellTiter-Glo (AID 770).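 On condensed nuclei: share of cells whose nuclear area falls below control median minus 1.5 SD.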 As to conditions: HT29 cell number by imaging, at 10 µM, stronger effect = higher value; for condensed nuclei: measured here: percent cells with condensed nuclei.
Where [1] appears, read: measured here: ATP CellTiter-Glo viability.

Fewer than 10 of roughly 3,300 compounds were called active.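 How the source made its calls: active means growth inhibition above 90% in viable cell count at a single dose; inactive means growth inhibition below 90%.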 The list is a sample of the results.

`CCCCCCn1c(O)c(C=NC2CCN(Cc3ccccc3)CC2)c(=O)[nH]c1=O`: the growth inhibition was 3.03% (inactive) and the condensed nuclei came to 1.13%. Further, the growth inhibition under setting [1] amounted to 23.3%.
As for `Cc1c(N=Cc2c(O)n(CCc3ccccc3)c(=O)[nH]c2=O)c(=O)n(-c2ccccc2)n1C`, the growth inhibition is 23.4% (inactive) and the condensed nuclei turned out to be 7.53%. For the same compound, under setting [1], the growth inhibition was 16.4%.
In the same order, the values of `Cn1c(O)c(C=NC2CCN(Cc3ccccc3)CC2)c(=O)n(C)c1=O` are 26.8% (inactive), 6.67% and 3.87%.
Taken in the same sequence, the figures for `C/C(Cl)=C/CC1(CN2CCCC2=O)C(=O)NC(=O)NC1=O` were -10.6% (inactive), 2.87% and -8.34%.
Consider `CN1CC[C@@]23CCCC[C@@H]2[C@@H]1Cc1ccc(O)cc13`, for which the growth inhibition is -3.31% (inactive) and the condensed nuclei was found to be 4.84%. For the same compound, under setting [1], the growth inhibition was -18.2%.
`CCOc1ccccc1-n1c(O)c(C=Nc2c(C)n(C)n(-c3ccccc3)c2=O)c(=O)[nH]c1=O`: the growth inhibition was 100% (active) and the condensed nuclei was found to be 5.62%. Besides, under setting [1], the growth inhibition was -85.3%.
With `Cc1c2ccncc2c(C)c2c1[nH]c1ccccc12`, the growth inhibition is 95.1% (active) and the condensed nuclei was 18.1%. Besides, the growth inhibition under setting [1] was 46.4%.
With `C=CCOC(=O)C1=C(C)OC(N)=C(C#N)[C@@]12C(=O)N(CC(N)=O)c1ccccc12`, the growth inhibition was 19% (inactive) and the condensed nuclei was 5.52%. Moreover, the growth inhibition under setting [1] is -1.1%.
On to `c1ccc2c(c1)[nH]c1cnccc12`, for which the growth inhibition was 36.4% (inactive) and the condensed nuclei turned out to be 3.43%. Moreover, the growth inhibition under setting [1] worked out at 17.6%.
Taken in the same sequence, the figures for `CCCCCCn1c(O)c(C=Nc2c(C)n(C)n(-c3ccccc3)c2=O)c(=O)[nH]c1=O` were -5.94% (inactive), 3.03% and -9.79%.
